Reference: PubChem BioAssay AID602248 (The Scripps Research Institute Molecular Screening Center, 2012)
The campaign covered roughly 360,000 compounds. About 1,700 (0.47%) were called active. The full list was thinned out, with actives kept by preference. Values without a mark were called inactive. Cut-off read from the data, not from the text of the source: active = activation above about 15%; inactive = the rest.

test: counter-screen for M1 agonists: effect in parental CHO-K1 cells (AID 602248); conditions: Fluo-8 calcium fluorescence, at 3 µM, active compounds read high;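 note: untransfected CHO-K1 host cells lacking M1 receptor as counterscreen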

Row | Compound | activation
1 | Cc1cc(C(=O)OCC(=O)Nc2c(F)cccc2F)c(C)n1C1CC1 | 0.33%
2 | O=C(COC(=O)c1ccccc1)Nc1ccc(Cl)cc1C(=O)c1ccccc1 | 0.05%
3 | O=C1NC(=O)C(CCc2ccccn2)(Cc2cccc(Cl)c2Cl)C(=O)N1c1ccc(Br)cc1 (stereo not given) | 4.3%
4 | CNC(=O)Nc1ccc(C(O)(C(=O)OC)C(F)(F)F)cc1 (stereo not given) | 1.17%
5 | CC(C)N(CC#CCC1(O)c2ccccc2-c2ccccc21)C(C)C | 0.55%
6 | CCCCCCCCCCCCn1ccc(=N)cc1 | 31.4% (active)
7 | CC1=C2C(=O)C3C(CC=C4CC(OC5OC(O)C(O)C(O)C5CO)CCC43C)C2CCC12OC1CC(C)CNC1C2C (stereo not given) | 1.23%
8 | COC(=O)C1=C(c2cccc(OCc3ccccc3)c2)C[C@@H]2CC[C@H]1N2C(=O)NNCc1ccccc1 | 0.39%
9 | O=C(CCNS(=O)(=O)c1ccccc1)Nc1ccc(Cl)cc1C(=O)c1ccccc1 | 16% (active)
10 | CCCn1c(C(=O)c2ccccc2OC)nc2ccccc21 | -0.18%
11 | CN(C)C(=O)Oc1ccc(OCc2cccc[n+]2C)cc1 | -0.29%
12 | CN1CCN(C(=S)SCC(=O)Nc2ccc(Cl)cc2C(=O)c2ccccc2)CC1 | 3.53%
13 | CCOC(=O)CC1=C(C(=O)OCC)C2(C(=O)N1)C(C(=O)OC)=C(N)Oc1ccccc12 (stereo not given) | -0.01%
14 | N=c1ccccn1Cc1ccccc1 | 15.6% (active)
15 | CCN1CCN(c2nc3c(c(=O)[nH]2)CCC3)CC1 | 0.18%
